Assay results from PubChem BioAssay AID1347428 (National Center for Advancing Translational Sciences (NCATS), 2020).
The campaign covered roughly 91,000 compounds. About 290 (0.32%) were called active. Roughly 7% stayed inconclusive and do not appear here. Shown is part of a subset that was picked to be rich in actives. Values without a mark were called inactive. Calls follow the shape of the dose curve; as a rule, active = well fitted inhibition curve with a large enough effect; inconclusive = small, poorly fitted or top-dose-only effect; inactive = no such curve, though single readings can be large or run the other way.
% is scaled to controls: 0 for no effect and ±100 for the full control effect; potency is read from the fitted curve at half-maximal effect.
Also: nearly all actives have a fitted effect of over 25% in size.

What follows are compounds tested against Single-stranded DNA cytosine deaminase (Homo sapiens) (UniProt Q9GZX7) (assay: Primary qHTS assay for inhibitors of Activation Induced Cytidine Deaminase (AID): AID signal). Conditions: AID deamination FRET fluorescence, UDG-coupled, 4 h; series mostly up to 115 µM; activity change, negative = inhibition: at the top concentration.
Sequence of Single-stranded DNA cytosine deaminase (Homo sapiens) (Q9GZX7 whole entry, looked up): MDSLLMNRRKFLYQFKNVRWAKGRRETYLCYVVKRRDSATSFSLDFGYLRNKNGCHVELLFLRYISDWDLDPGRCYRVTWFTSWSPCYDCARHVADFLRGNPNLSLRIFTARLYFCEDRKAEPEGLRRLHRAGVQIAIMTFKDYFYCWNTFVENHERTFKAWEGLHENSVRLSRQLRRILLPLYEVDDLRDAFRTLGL
Source text: Assay Provider (PI) Patricia Gearhart Ph.D.
National Institute on Aging
National Institute of Health (NIH), Bethesda, MD
Assay Provider (PI) Rahul Kohli Ph.D.
Perelman School of Medicine
University of Pennsylvania, Philadelphia, PA
Activation-Induced Deaminase (AID) is a cytosine deaminase which converts cytosine into uracil within stretches of ssDNA. The presence of uracil in DNA initiates a cascade of mutagenic DNA repair to introduce point mutations and DNA double strand breaks. Specific targeting of AID to the immunoglobulin heavy chain loci (Igh) promotes mutagenesis in the antibody variable region for somatic hypermutation (SHM) or switch regions leading to class switch recombination (CSR). However, AID also plays a role in accumulating unnecessary mutations across the genome. Mis-targeting of AID results in the initiation of tumor development and leads to greater drug resistance among cancer cells when continually expressed. To identify an AID inhibitor, a small molecule library will be screened in collaboration with NCATS core facility at NIH. To confirm biological function, inhibitors will be examined in an in vitro murine B-cell activation assay and subsequent secondary validation screens. Top molecules will be further screened to identify inhibitory efficacy against a wild type primary splenocytes assay. Using these approaches, we hope to identify a small molecule with great efficacy and low toxicity for use as a molecular probe to further characterize AID's intricacies, or even as a therapeutic.
A FRET based analysis of cytosine deamination, was developed to identify potential inhibitors of AID catalytic activity. This screen has two signal output, Read 1 evaluates the AID inhibition response. The second readout (Read 2) evaluates UDG response and is uses as a counterscreen to exclude false positive inhibitors. Inhibition in AID and inactivity in the UDG signal is the desired outcome for this assay.
SEQUENCE No. (e.g., 1, 2, 3, etc.); […] (e.g., Cells, Incubation, Reagent, etc.); VALUE; DESCRIPTION
1a; Reagent; 3 uL; [4/3x] 1 uM AID/2.67 U/mL UDG
1b; Reagent; 3 uL; 2 U/mL UDG
1c; Reagent; 3 uL; 1 uM AID
2a; Compound; 46 nL; Follow-up plates (0.64 uM - 10 mM)
2b; Control; 46 nL; ATA ([…] - 10 mM)
3; Time; 10 min; incubation at room temperature
5; Time; 4 hr; incubation at room temperature
6; Reagent; 4 uL; [2x] 250 mM NaOH
7; Time; 15 sec; centrifuge at 1000 rpm
8; Time; 30 min; incubation at room temperature
9a; Detection; fluorescence (Read 1: AID); EnVision (PerkinElmer) plate reader, 540 excitation and 590 emission filters
9b; Detection; fluorescence (Read 2: UDG); EnVision (PerkinElmer) plate reader, 560 excitation and 665 emission filters
NOTES (numbers refer to sequence above)
1a; Reagents were dispensed in a medium-binding black solid-bottom Greiner plates (789176F) using a BioRptr liquid dispenser. Dispense 3 uL of [4/3x] 1 uM AID (provided by Kohli lab) and [4/3x] 2 U/mL UDG (NEB M0280L) into columns 1, 2, 5 to 48.
1b; Dispense 3 uL of [4/3x] 2 U/mL UDG into column 3.
1c; Dispense 3 uL of [4/3x] 1 uM AID into column 4.
2a; Compound (7-points [uM] (0.64; 3.2; 16; 80; 400; 2,000; 10,000; 20,000) double pin-transferred (Dip Factor = 2) using the Kalypsys (Wako USA) pintool equipped with a 1536 pinhead for a final concentration range of 7.32 nM - 114 uM.
2b; 10 mM Aurintricarboxylic Acid (Sigma A1895) (ATA, 8-point, n = 2, 1:2.5 dilution in column 2) double pin-transferred (Dip Factor = 2) using the Kalypsys (Wako USA) pintool equipped with a 1536 pinhead for a [final] range of 186 nM - 114 uM.
3; Room temperature incubation.
4; Dispense 1 uL of substrate mixture from the Kohli lab [4x] […] DJC20 and [4x] 250 nM DJC23 into columns 1 to 48 .
5; Room temperature incubation.
6; Dispense 4 uL of substrate mixture [2x] 250 mM NaOH into columns 1 to 48.
7; Centrifugation step to remove bubbles.
8; Room temperature incubation
9a; Fluorescence signal (column label AID) was read using the EnVision plate reader. […]
With `COc1ccc(OC)c(-n2cnc3c2NC(=O)CC3c2ccsc2)c1` (stereo not drawn) the “activity change, negative = inhibition” value was 24.8%. In the case of `CCn1c(C)cc(/C=C(\C#N)c2ccc(Br)cc2)c1C`, the “activity change, negative = inhibition” value was -17%. With `N#CCCc1c(O)ccc2ccccc12` the “activity change, negative = inhibition” value was -3.83%. In the case of `CCCn1c2ccccc2c2cnn(CC(=O)N3CCCC(C(=O)OCC)C3)c(=O)c21` (stereo not drawn), the “activity change, negative = inhibition” value was -20.2%. `O=C(O)CC(NC(=O)Cc1cccc(F)c1)c1ccc(F)cc1` (stereo not drawn) was tested, and the “activity change, negative = inhibition” value was -2.56%. In the case of `CCn1c(SC(C)c2nnc(-c3ccccc3)o2)nc2ccccc2c1=O` (stereo not drawn), the “activity change, negative = inhibition” value was -21%. For `Cc1ccc2[nH]c(=S)nc(-c3ccccc3)c2c1`, the “activity change, negative = inhibition” value was -5.12%. With `O=C(O)CCCC(=O)N1CCN(c2ccc(Cl)c(Cl)c2)CC1` the “activity change, negative = inhibition” value was -1.12%. In the case of `Cc1ccc(-c2cc3ccccc3n2C)cc1`, the “activity change, negative = inhibition” value was 39.1%. For `O=C(CCCOC(=O)c1cc(Cl)ccc1[N+](=O)[O-])c1ccc(Br)cc1`, the “activity change, negative = inhibition” value was 0.291%. For `O=C(Nc1ccc(C(F)(F)C(F)(F)C(F)(F)F)oc1=O)c1ccccc1`, the “activity change, negative = inhibition” value was -2.06%. In the case of `Cc1cc2c(cc1C)NC(CC(=O)Nc1ccc(C(F)(F)F)cc1)C(=O)N2` (stereo not drawn), the “activity change, negative = inhibition” value was 5.04%. `CCCCCCCCS(=O)(=O)CCCCCCC(=O)O` was tested, and the “activity change, negative = inhibition” value was -5.95%. For `O=C(COc1ccccc1)NCc1ccc2c(c1)CCN2C(=O)c1ccc(F)cc1`, the Potency was 22.4 µM (active). `CSc1ccc(C)c(C(=O)NCC2CC2)c1` was tested, and the “activity change, negative = inhibition” value was -3.38%. With `Cc1nn(CCC(=O)Nc2c(Cl)cccc2Cl)c(=O)c(C#N)c1C` the “activity change, negative = inhibition” value was 14.8%. In the case of `CCCCCOC(=O)CSc1nc2c(c(=O)[nH]c(=O)n2C)n1CCC`, the “activity change, negative = inhibition” value was -11.6%. With `Cc1cccc(NC(=O)C(C#N)C(=O)CC(C)(C)C)c1` (stereo not drawn) the “activity change, negative = inhibition” value was -20.9%. In the case of `O=C(O)Cn1cccc(C(F)(F)F)c1=O`, the “activity change, negative = inhibition” value was -5.47%. `COc1cc(C2SCCS2)ccc1OC(=O)c1ccc2c(c1)NC(=O)CS2` was tested, and the “activity change, negative = inhibition” value was -4.16%. In the case of `CN(CCOC(=O)c1cccs1)Cc1ccccc1`, the “activity change, negative = inhibition” value was -1.32%. In the case of `O=C(Nc1ccc(Br)cc1)C(c1ccccc1)C1CCCC1` (stereo not drawn), the “activity change, negative = inhibition” value was 1.06%. With `COc1ccccc1CN1CCC(CNC(=O)c2cnn(-c3ccccc3Cl)c2C2CCN(C(=O)OC(C)(C)C)CC2)CC1` the Potency was 44.7 µM (active). `O=C(COC(=O)CC12CC3CC(CC(C3)C1)C2)Nc1ccc([N+](=O)[O-])cc1C(F)(F)F` was tested, and the “activity change, negative = inhibition” value was -2.15%. `Cc1nn(CC(=O)N(CC2CCOC2)C2CC2)c(=O)c2ccccc12` (stereo not drawn) was tested, and the “activity change, negative = inhibition” value was 1.88%. With `CN(CCOc1ccc(Br)cc1)C(=O)CSc1nnnn1C` the “activity change, negative = inhibition” value was -1.3%. For `CCCn1c2ccccc2c2cnn(CC(=O)NCCCOC(C)C)c(=O)c21`, the “activity change, negative = inhibition” value was 7.63%. For `CCCCn1nc(C(=O)Nc2cccc(C(=O)NC3CC3)c2)c2ccccc2c1=O`, the “activity change, negative = inhibition” value was 0.862%. In the case of `Cc1ccc(Nc2c3c(nc4ccccc24)CCC3)cc1`, the “activity change, negative = inhibition” value was -5.61%. With `CN(C)S(=O)(=O)c1ccc(NC(=O)COc2ccc3cc(Br)ccc3c2)cc1` the “activity change, negative = inhibition” value was 0.34%. `COc1ccccc1N1CCN(CCCNC(=O)c2cnn(-c3ccccc3Cl)c2C2CCN(C(=O)OC(C)(C)C)CC2)CC1` was tested, and the “activity change, negative = inhibition” value was -26.5%. For `Cc1cc(Br)cc(C)c1O`, the “activity change, negative = inhibition” value was 2.69%. For `O=C(OCC(=O)C12CC3CC(CC(C3)C1)C2)c1ccccc1Cl`, the “activity change, negative = inhibition” value was -5.72%. In the case of `COc1ccc(NC(=O)Cn2cc(C(=O)c3ccncc3)c(=O)c3cc(C)ccc32)cc1Cl`, the “activity change, negative = inhibition” value was 20.6%. With `O=C(c1cc2ccccc2o1)c1ccc(F)cc1F` the “activity change, negative = inhibition” value was -2.04%. `N#Cc1ncn(CCC(=O)Nc2ccc(F)c(F)c2)n1` was tested, and the Potency was 14.1 µM (active). In the case of `CCCCc1c(C)nc2c(Cl)cccc2c1Cl`, the “activity change, negative = inhibition” value was -2.47%. `C=CCn1c(SCC(=O)Nc2ccccc2)nc2c1c(=O)n(C)c(=O)n2C` was tested, and the “activity change, negative = inhibition” value was -4.76%. In the case of `CC1CCc2cc(F)ccc2N1C(=O)C1(C)CC1(Br)Br` (stereo not drawn), the “activity change, negative = inhibition” value was -6.2%. With `O=C(C1CCC(Cn2c(=O)c3sccc3n(Cc3ccccc3F)c2=O)CC1)N1CCCCC1` (stereo not drawn) the Potency was 25.1 µM (active). With `CCN(CC)C(=S)SC(C(N)=O)c1ccccc1` (stereo not drawn) the “activity change, negative = inhibition” value was -2.39%. `COC(=O)Cc1c(C)c2ccc(OCc3ccc(F)cc3)cc2oc1=O` was tested, and the “activity change, negative = inhibition” value was -9.33%. With `CNc1snc(C)c1C(=O)N(C)CCOc1ccccc1C` the “activity change, negative = inhibition” value was 4.47%. `COc1ccc(C2Nc3ccccc3C(=O)N2c2ccc(C)cc2)cc1CN1CCOCC1` (stereo not drawn) was tested, and the “activity change, negative = inhibition” value was 0.31%. In the case of `Cc1ccccc1NC(=O)CSC1=C(C#N)C(c2ccccc2F)CC(=O)N1` (stereo not drawn), the “activity change, negative = inhibition” value was -9.28%. In the case of `COC(=O)COc1cccc(C(=O)Nc2ccc(-c3nc4ccccc4o3)cc2)c1`, the “activity change, negative = inhibition” value was 2.24%. `Cc1cc(C)c(NC(=O)C(C)Oc2ccc(C#N)cc2)c(C)c1` (stereo not drawn) was tested, and the “activity change, negative = inhibition” value was -8.62%. With `CCOc1ccc(NC(=O)Cn2cc(C(=O)c3ccc(C)cc3)c(=O)c3cc4c(cc32)OCCO4)cc1` the “activity change, negative = inhibition” value was 2.34%. With `O=[N+]([O-])c1ccc2nc(Cl)ccc2c1` the “activity change, negative = inhibition” value was 20%. `CCOC(=O)C1=C(CN(CCOC)Cc2ccco2)NC(=O)NC1c1cccc(OC)c1OC` (stereo not drawn) was tested, and the “activity change, negative = inhibition” value was -4.9%. With `CC(C)c1ccc(Cn2c(COc3ccccc3)nc3ccccc32)cc1` the “activity change, negative = inhibition” value was -27.4%. For `O=C(O)c1ccc(-c2ccccc2)cc1C(=O)O`, the “activity change, negative = inhibition” value was 4.53%. In the case of `COC(=O)Cc1c(C)c2ccc(OCc3cccc(Cl)c3)cc2oc1=O`, the “activity change, negative = inhibition” value was -4.26%.
